Data on 9 compounds can be found in PubChem BioAssay.

Assay [1] in a line: E. coli DRC41 culture turbidity changes, primary screen, E. coli filamentation inducer project, strain DRC41, OD650, 48 h (AID 1152).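 Note: E. coli MC1000 strain DRC41 lacking acrAB efflux pump and sulA.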 Conditions: E. coli DRC41 (acrAB sulA), higher = more signal, called active from +8 up or from −8 down.
Assay [2] is described as follows: small-molecule binders of probe aLefty1, primary screen, biochemical, small-molecule microarray, 635/667 nm fluorescence (AID 1153).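 Note: score merges spot fluorescence with signal-to-noise ratio from the scanned slide images.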 The note with it: higher = more signal.
Assay [3] is described as follows: PSAC antagonists in infected red cells, primary screen, cell-based, P. falciparum Indochina, OD700, 1 h (AID 1154). The note with it: P. falciparum Indochina infected RBC osmotic lysis, higher = more signal, called active from +8 up or from −8 down.
A short description of assay [4]: PSAC antagonists in infected red cells, primary screen, cell-based, P. falciparum Indochina, OD700, 2 h (AID 1155).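 Note: lysis reports solute entry through the parasite surface anion channel PSAC; channel blockers reduce lysis of infected cells.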 Conditions: P. falciparum Indochina infected erythrocytes, osmotic lysis OD700; higher = more signal, called active from +8 up or from −8 down.
A short description of assay [5]: osmotic lysis modulators in infected erythrocytes, primary screen, PSAC antagonist project, cell-based, P. falciparum Indochina, OD700, 3 h (AID 1156). The note with it: higher = more signal, called active from +8 up or from −8 down.
A short description of assay [6]: PSAC antagonists in infected red cells, primary screen, cell-based, P. falciparum Indochina, OD700, 18 h (AID 1157). The note with it: P. falciparum Indochina infected erythrocytes, osmotic lysis OD700, 18 h; higher = more signal, called active from +8 up or from −8 down.
The nature of assay [7]: modulators of S6 phosphorylation in cells, primary screen, cell-based, A549, cytoblot, luminescence, serum-stimulated (AID 1158).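 Note: serum-stimulated A549 lung adenocarcinoma cells; signal is phosphorylated S6 detected by cytoblot immunostaining with HRP secondary.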 The note with it: A549 phospho-S6 cytoblot, 5 h, higher = more signal.
The target in assay [8] is NADPH oxidase 2 (Homo sapiens) (UniProt P04839). Kind of assay: NOX2-dependent H2O2 signal modulators, primary screen, NOX inhibitor project, cell-based, HEK293-NOX2, PMA-stimulated, Amplex Red fluorescence (AID 1159). Note: test concentration not given here. The note with it: 45 min, higher = more signal, called active from +8 up or from −8 down.
Chain of NADPH oxidase 2 (Homo sapiens) (P04839 whole entry, looked up): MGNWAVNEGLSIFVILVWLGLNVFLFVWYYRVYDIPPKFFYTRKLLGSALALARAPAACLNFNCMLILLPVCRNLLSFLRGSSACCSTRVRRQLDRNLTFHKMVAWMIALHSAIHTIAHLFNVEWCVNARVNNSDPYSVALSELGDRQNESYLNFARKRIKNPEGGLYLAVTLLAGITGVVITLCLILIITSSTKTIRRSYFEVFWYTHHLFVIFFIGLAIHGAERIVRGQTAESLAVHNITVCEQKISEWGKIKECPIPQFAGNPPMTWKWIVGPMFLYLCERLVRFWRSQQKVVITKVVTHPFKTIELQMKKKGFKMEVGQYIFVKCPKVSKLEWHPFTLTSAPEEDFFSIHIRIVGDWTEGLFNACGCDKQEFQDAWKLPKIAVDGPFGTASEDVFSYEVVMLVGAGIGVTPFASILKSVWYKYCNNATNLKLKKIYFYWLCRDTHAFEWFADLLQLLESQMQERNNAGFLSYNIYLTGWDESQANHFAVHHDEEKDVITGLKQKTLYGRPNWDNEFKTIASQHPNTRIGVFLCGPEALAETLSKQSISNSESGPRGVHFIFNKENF
In assay [9] the target is NADPH oxidase 4 (Homo sapiens) (UniProt Q9NPH5). Kind of assay: NOX4-dependent H2O2 signal modulators, primary screen, NOX inhibitor project, cell-based, HEK293-NOX4, tetracycline-induced, Amplex Red fluorescence (AID 1160). The note with it: 45 min, higher = more signal, called active from +8 up or from −8 down.
Chain of NADPH oxidase 4 (Homo sapiens) (Q9NPH5 whole entry, looked up): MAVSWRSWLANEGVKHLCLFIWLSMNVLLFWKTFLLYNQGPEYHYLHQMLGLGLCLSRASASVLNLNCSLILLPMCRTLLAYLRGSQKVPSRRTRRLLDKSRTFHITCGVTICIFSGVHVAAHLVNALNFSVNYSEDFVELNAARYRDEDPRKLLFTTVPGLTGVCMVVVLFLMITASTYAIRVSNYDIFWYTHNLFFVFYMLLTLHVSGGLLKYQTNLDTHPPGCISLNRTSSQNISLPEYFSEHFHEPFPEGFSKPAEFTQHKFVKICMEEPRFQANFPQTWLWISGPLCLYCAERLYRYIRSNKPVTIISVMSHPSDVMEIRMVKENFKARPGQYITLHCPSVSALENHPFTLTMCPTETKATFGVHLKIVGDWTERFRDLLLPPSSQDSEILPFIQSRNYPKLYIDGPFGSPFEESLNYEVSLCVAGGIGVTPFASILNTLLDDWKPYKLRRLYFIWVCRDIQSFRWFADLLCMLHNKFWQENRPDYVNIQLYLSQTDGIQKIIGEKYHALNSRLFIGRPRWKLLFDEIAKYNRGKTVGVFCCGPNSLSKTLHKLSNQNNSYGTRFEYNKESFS
The target in assay [10] is NADPH oxidase 5 (Homo sapiens) (UniProt Q96PH1). The assay can be described thus: NOX5-dependent H2O2 signal modulators, primary screen, NOX inhibitor project, cell-based, HEK293-NOX5, Amplex Red fluorescence (AID 1161). The note with it: HEK293-NOX5, ionomycin, 45 min, higher = more signal.
Chain of NADPH oxidase 5 (Homo sapiens) (Q96PH1 whole entry, looked up): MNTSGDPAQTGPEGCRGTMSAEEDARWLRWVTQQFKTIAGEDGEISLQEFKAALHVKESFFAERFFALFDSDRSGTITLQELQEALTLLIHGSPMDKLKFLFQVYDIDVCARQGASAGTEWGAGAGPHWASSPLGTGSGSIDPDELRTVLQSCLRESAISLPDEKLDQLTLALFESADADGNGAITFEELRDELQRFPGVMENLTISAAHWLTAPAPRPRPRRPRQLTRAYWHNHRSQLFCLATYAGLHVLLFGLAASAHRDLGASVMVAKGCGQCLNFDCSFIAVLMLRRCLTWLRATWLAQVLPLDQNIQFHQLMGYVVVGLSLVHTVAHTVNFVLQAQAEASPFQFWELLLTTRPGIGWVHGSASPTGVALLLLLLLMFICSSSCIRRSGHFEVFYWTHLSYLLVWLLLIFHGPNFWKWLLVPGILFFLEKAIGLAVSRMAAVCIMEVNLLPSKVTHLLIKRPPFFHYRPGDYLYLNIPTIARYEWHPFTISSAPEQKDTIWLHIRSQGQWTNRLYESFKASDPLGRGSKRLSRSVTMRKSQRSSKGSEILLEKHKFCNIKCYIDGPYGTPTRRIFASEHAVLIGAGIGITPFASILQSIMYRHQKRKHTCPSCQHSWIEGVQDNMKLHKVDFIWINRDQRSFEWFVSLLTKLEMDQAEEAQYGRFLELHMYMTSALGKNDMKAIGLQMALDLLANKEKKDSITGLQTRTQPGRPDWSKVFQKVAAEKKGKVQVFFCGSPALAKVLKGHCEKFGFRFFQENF
A short description of assay [11]: A549 cell viability effects, profiling panel, calcein-AM fluorescence, 48 h, basal (AID 1162). Note: test concentration not given here. The note with it: higher = more signal.
A short description of assay [12]: adipocyte viability effects, profiling panel, cell-based, 3T3-L1 adipocytes, calcein-AM fluorescence, 48 h, basal (AID 1163). Note: test concentration not given here. The note with it: 3T3-L1 adipocytes viability, higher = more signal.
The nature of assay [13]: HepG2 cell viability effects, profiling panel, calcein-AM fluorescence, 48 h, basal (AID 1164). Note: test concentration not given here. Conditions: higher = more signal.
Assay [14] can be described thus: MM1S cell viability effects, profiling panel, calcein-AM fluorescence, 48 h, basal (AID 1165).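 Note: viability of MM1S multiple myeloma cells under basal unstimulated conditions; test concentration not given here.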 Conditions: higher = more signal.
Assay [15] in a line: basal RPMI8226 viability, no added stimulus, profiling panel, cell-based, calcein-AM fluorescence, 48 h, PK04 Diversity Set (AID 1166).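 Note: cells grown under basal conditions without added stimulus; test concentration not given here.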 The note with it: RPMI8226 myeloma viability, higher = more signal.
Assay [16] is described as follows: basal HepG2 mitochondrial membrane potential changes, profiling panel, cell-based, JC-1 fluorescence, 24 h, 100 nL compound (AID 1167). Note: test concentration not given here. Conditions: higher = more signal.
Assay [17] can be described thus: basal 3T3-L1 adipocyte mitochondrial potential changes, profiling panel, cell-based, JC-1 fluorescence, 3T3-L1 adipocytes, 24 h, 100 nL compound (AID 1168). Note: test concentration not given here. Conditions: JC-1 mitochondrial fluorescence, higher = more signal, called active from +8 up or from −8 down.
Assay [18] in a line: basal RPMI8226 mitochondrial membrane potential changes, profiling panel, cell-based, JC-1 fluorescence, 24 h, 100 nL compound (AID 1169). Note: test concentration not given here. The note with it: RPMI8226 myeloma, JC-1 mitochondrial potential fluorescence, higher = more signal.
The nature of assay [19]: basal MM1S mitochondrial membrane potential changes, profiling panel, cell-based, JC-1 fluorescence, 24 h, 100 nL compound (AID 1170). Note: test concentration not given here. Conditions: higher = more signal.
A short description of assay [20]: A549 lung cancer cell viability effects, profiling panel, resazurin fluorescence, 24 h, PK04 Diversity Set (AID 1171). Note: test concentration not given here. Conditions: higher = more signal, called active from +8 up or from −8 down.

Structures are written as SMILES. The source made the active and inactive calls.

As for `O=C1OCC=C[C@H]2OC34C=CCN(c5ccc6ccccc6c5)C(=O)[C@H]3N(CCCO)C(=O)[C@@H]4[C@@H]12` (stereo not given in full), the z-score in assay [1] is 0.392 (inactive); in [3], 0.638 (inactive); in assay [4], -0.0892 (inactive); in assay [5] it was 0.572 (inactive); in assay [6], -1.56 (inactive); in [7], 1.28. Moreover, the z-score was 1.09 (inactive) in [8]; -0.0483 (inactive) in assay [9]; 0.904 in [10]; 0.501 in assay [11]; 1.79 in [12]; 0.0068 in [13]. For the same compound, the z-score is -0.608 in assay [14]; -0.691 in assay [15]; -0.448 in assay [16]; -0.517 (inactive) in assay [17]; 0.0183 in assay [18]; -0.46 in [19]. Besides, the z-score in assay [20] was -1.09 (inactive). Besides, the composite z-score in assay [2] was 0.251.

`COc1ccc(C#Cc2ccc3c(c2)[C@]2(C(=O)N3)[C@H](c3ccc(O)cc3)N3[C@H](c4ccccc4)[C@H](c4ccccc4)OC(=O)[C@H]3[C@@H]2C(=O)N2CCCCCCC2)cc1`: the z-score in [1] is 0.777 (inactive); in assay [3], -0.212 (inactive); in assay [4] it was -0.763 (inactive); in assay [5], -0.272 (inactive); in [6], -1.29 (inactive); in assay [7] it was 2.87. Also, the z-score in [8] is 0.723 (inactive); in assay [9], -0.00989 (inactive); in assay [10] it was 0.855; in assay [11] it was 0.334; in assay [12], 1.01; in [13] it was 0.629. For the same compound, the z-score in assay [14] was -0.0384; in [15] it was -0.208; in assay [16] it was 0.269; in assay [17], 3.48 (inactive); in [18], -0.538; in assay [19], 0.366. Moreover, in [20], the z-score was -0.531 (inactive). The composite z-score in [2] amounted to 2.53.

Take `C[C@]1(C(=O)NCc2ccccc2)c2ccccc2C(=O)N(Cc2cc(F)cc(C(F)(F)F)c2)[C@H]1c1ccc(CO)cc1`: the z-score in assay [1] is 0.537 (inactive); in assay [3], 5.2 (inactive); in assay [4], 1.01 (inactive); in assay [5] it was 1.12 (inactive); in assay [6] it was 0.38 (inactive); in [7], -0.239. Moreover, the z-score in [8] is -1.29 (inactive); in assay [9] it was 0.26 (inactive); in assay [10] it was -0.151; in [11] it was 0.179; in assay [12], -0.628; in [13], 1.11. For the same compound, the z-score in [14] is 0.304; in [15], 0.411; in [16], 2.16; in [17], 0.41 (inactive); in assay [18], 0.714; in [19], -0.765. The z-score in assay [20] was -0.375 (inactive). In assay [2], the composite z-score was -0.101.

As to `O=C1C[C@]2(c3ccc([N+](=O)[O-])cc3)C(=O)N(CC(F)(F)F)c3cc(CO)ccc3[C@H]2N1CC12CC3CC(CC(C3)C1)C2`, the z-score in assay [1] is 0.458 (inactive); in assay [3], 0.56 (inactive); in assay [4], -0.365 (inactive); in assay [5], 0.12 (inactive); in [6], 0.255 (inactive); in [7], 0.229. Also, the z-score in assay [8] was -0.347 (inactive); in assay [9], 0.375 (inactive); in assay [10], 0.0968; in assay [11] it was 0.831; in assay [12], -0.425; in assay [13], 0.655. Also, the z-score in [14] was 0.489; in [15] it was 0.0342; in [16], 0.91; in assay [17], -1.2 (inactive); in assay [18], 0.308; in assay [19] it was -0.964. Also, the z-score in assay [20] is -0.399 (inactive). In assay [2], the composite z-score was -0.629.

Regarding `CC(C)C(O)C1C=CC2C(=O)N(c3ccccc3)C(=O)C2N1Nc1ccc(C#N)cc1` (stereo not given), the z-score in assay [1] was -0.411 (inactive); in assay [3], 12 (active); in assay [4], 1.1 (inactive); in [5], 2.03 (inactive); in assay [6], 0.875 (inactive); in assay [7], -1.09. The z-score in [8] was -1.81 (inactive); in assay [9] it was -4.46 (inactive); in assay [10], -2.83; in [11], -0.777; in assay [12] it was -0.289; in assay [13], -0.114. In addition, the z-score in [14] was -0.0628; in assay [15], -1.15; in assay [16], -0.421; in [17], -1.47 (inactive); in assay [18], -0.775; in assay [19], -0.44. Further, in assay [20], the z-score is -0.796 (inactive). In assay [2], this compound came in with a composite z-score of 0.797.

Regarding `O=c1cccc(C=Cc2ccccc2)o1`, the z-score in [1] is 0.465 (inactive); in [3], 2.92 (inactive); in assay [4], 0.88 (inactive); in assay [5], 0.488 (inactive); in assay [6], 0.931 (inactive); in [7] it was -0.39. Further, the z-score was 0.165 (inactive) in assay [8]; -0.562 (inactive) in assay [9]; -0.0341 in assay [10]; -0.523 in assay [11]; -0.601 in assay [12]; 0.645 in assay [13]. Besides, the z-score in [14] is -0.571; in assay [15] it was -0.743; in assay [16] it was 0.053; in assay [17], 0.355 (inactive); in [18] it was 0.629; in assay [19], -0.969. Moreover, the z-score in assay [20] is 0.261 (inactive). For the same compound, the composite z-score in [2] was -0.29.

On to `COCCOC(=O)N1C(=O)[C@@]2(c3cc(C#CCC(C(=O)OC)C(=O)OC)ccc31)[C@H](C(=O)N1CCCCCCC1)[C@H]1C(=O)O[C@H](c3ccccc3)[C@H](c3ccccc3)N1[C@@H]2c1ccc(OCCO)cc1`, for which the z-score in [1] is 0.917 (inactive); in assay [3] it was 17.1 (active); in assay [4], 4.27 (inactive); in assay [5], 0.791 (inactive); in assay [6], 1.14 (inactive); in assay [7] it was -0.0447. Besides, the z-score in assay [8] was 0.327 (inactive); in assay [9] it was 0.43 (inactive); in assay [10], 0.547; in [11] it was 0.855; in assay [12], 1.27; in [13], 1.19. The z-score is -0.38 in assay [14]; 0.185 in [15]; 0.322 in assay [16]; -5 (inactive) in assay [17]; -0.812 in assay [18]; -1.41 in [19]. For the same compound, the z-score in [20] was 1.33 (inactive). The composite z-score in assay [2] stood at 2.5.

On to `O=C(OCCF)C1=CCC(c2cccc(Cl)c2)O1` (stereo not given), for which the z-score in assay [1] was 0.562 (inactive); in assay [3] it was 16.4 (active); in assay [4] it was 0.0666 (inactive); in assay [5], -0.628 (inactive); in [6], -1.21 (inactive); in assay [7], 0.543. The z-score in [8] is -0.0482 (inactive); in assay [9], 0.842 (inactive); in assay [10], 0.382; in assay [11], 0.558; in assay [12], -0.0426; in [13] it was 0.303. Moreover, the z-score in assay [14] was 1.17; in [15], 0.669; in assay [16], 0.89; in assay [17] it was 1.15 (inactive); in [18], -1.07; in assay [19] it was -0.157. Moreover, the z-score in assay [20] was -0.61 (inactive). This compound yielded a composite z-score in assay [2] of -0.378.

In the case of `COc1cc2c(cc1O)C(C)N(Cc1cccc(OC(F)(F)F)c1)CC2` (stereo not given), the z-score in [1] was 0.126 (inactive); in [3], 2.96 (inactive); in assay [4] it was 0.328 (inactive); in assay [5], 2.09 (inactive); in assay [6], 0.573 (inactive); in assay [7], -0.0952. The z-score in [8] was -3.51 (inactive); in assay [9], -2.46 (inactive); in assay [10], -3.03; in assay [11] it was -0.762; in assay [12], 0.815; in [13], -1.51. Also, the z-score was -2.34 in assay [14]; -2 in [15]; 0.0471 in [16]; -0.793 (inactive) in assay [17]; 0.0842 in assay [18]; -1.24 in assay [19]. In assay [20], the z-score was 0.849 (inactive). In addition, the composite z-score in assay [2] is -0.0015.
